MITF inh: inhibitors of human MITF | O75030 | AlphaScreen MITF homodimerization, bead proximity signal | inhibition, % at 2.6 µM | actives 0.91% (n = 650,000); in the data active = inhibition above about 50%;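 note: 0% = vehicle wells with protein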
GPR151 ag: human GPR151 activation. activation, % at 11.2 µM. actives 1% (n = 650,000). PathHunter beta-arrestin GPR151 cells, luminescence. AID 1508602. Q8TDV0; in the data active = activation above about 4.9%;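 note: 0% = median of compound wells and 100% = cells with positive control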
TEAD-YAP block: TEAD-YAP interaction inhibition; inhibition, % at 9.12 µM; AID 1259422; actives 1.4% (n = 640,000); HEK-TIYL cells, TEAD-Gal4/YAP UAS-luciferase luminescence; in the data active = inhibition above about 32%;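 note: 0% = median of test compound wells and 100% = reference inhibitor wells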
FBW7 activator: human FBW7 E3 ligase activation, primary screen. normalized activity (activation), % at 26.1 µM. AID 1259310. actives 0.13% (n = 650,000). Q969H0. AlphaScreen FBW7–phospho-cyclin E peptide binding, activator screen; in the data active = normalized activity above about 1.9%;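 note: purified mutant Fbw7 with reduced substrate affinity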
Target sequence (Q969H0 whole entry, looked up): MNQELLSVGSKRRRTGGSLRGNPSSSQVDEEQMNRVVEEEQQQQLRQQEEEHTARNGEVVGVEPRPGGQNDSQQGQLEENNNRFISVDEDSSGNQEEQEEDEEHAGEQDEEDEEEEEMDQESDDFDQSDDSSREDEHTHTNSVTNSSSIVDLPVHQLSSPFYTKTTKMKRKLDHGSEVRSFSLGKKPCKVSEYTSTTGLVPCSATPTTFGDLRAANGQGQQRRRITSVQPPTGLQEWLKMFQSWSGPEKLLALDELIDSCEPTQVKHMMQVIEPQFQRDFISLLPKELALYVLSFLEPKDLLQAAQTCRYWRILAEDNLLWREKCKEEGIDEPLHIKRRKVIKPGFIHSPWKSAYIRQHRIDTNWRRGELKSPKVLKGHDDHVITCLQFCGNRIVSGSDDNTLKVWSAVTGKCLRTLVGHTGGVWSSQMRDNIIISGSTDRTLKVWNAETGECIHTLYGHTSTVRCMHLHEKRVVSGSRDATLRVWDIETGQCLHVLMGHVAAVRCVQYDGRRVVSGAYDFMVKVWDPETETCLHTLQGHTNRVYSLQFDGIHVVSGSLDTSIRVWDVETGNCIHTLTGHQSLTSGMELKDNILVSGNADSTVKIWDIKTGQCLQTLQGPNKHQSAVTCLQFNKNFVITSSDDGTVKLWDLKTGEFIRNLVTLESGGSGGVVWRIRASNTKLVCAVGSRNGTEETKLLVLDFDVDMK
GPR151 conf act: human GPR151 activation, confirmation screen. shares compounds with GPR151 ag. GPR151 PathHunter beta-arrestin cells, luminescence, 90 min; % of EA-reagent control over plate median. activation, % at 11.2 µM. 6,700 tested, under 10 active;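 active = mean percent activation across replicates above the confirmation screen cutoff of 4.91%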
GPR119 ag: GPR119 activation, counter-screen for GPR151 activators; shares compounds with GPR151 ag; GPR119 PathHunter beta-arrestin cells, luminescence, 90 min; 0 = compound-well median, 100 = enzyme-acceptor control; activation, % at 11.2 µM; actives 0.3% (n = 6,700); AID 1508611;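 active = mean percent activation in the counterscreen above 29.09%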;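 note: counterscreen on off-target GPR119 to flag nonselective hits from the GPR151 activator screen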
Starred values were filed as active, the others as inactive; . = no result shown; ! = not confirmed by another sample. Only some compounds are listed: those with a hit (about 3.5% of all), similar ones and a draw of the others.

SMILES	MITF inh	GPR151 ag	TEAD-YAP block	FBW7 activator	GPR151 conf act	GPR119 ag
COc1cc2nc(Nc3ccc4ncccc4c3)nc(Nc3ccc4c(c3)OCO4)c2cc1OC	4.7	7.7*	0.7	-0.3	-0.4	-7.1
COc1cc(/C=C/c2[nH]c(=O)[nH]c(=O)c2[N+](=O)[O-])cc(Cl)c1O	11.4	-0.2	2.2	-0.2	.	.
CCC(C)(C)c1ccc(OCCOCCn2cc([N+](=O)[O-])nc2C)c(C(C)(C)CC)c1	-9.4	5.6*	1.4	0.0	0.3	5.6
c1cncc(-c2cc(NCc3ccco3)nc(-c3ccncc3)n2)c1	17.8	5.1*	3.1	0.1	-1.2	-16.0
COc1ccccc1C(=O)Nc1ccnn1C1CCN(Cc2cccc(F)c2)CC1	-10.3	6.6*	13.8	0.0	0.2	-5.7
Cc1ccc(NC(=O)c2c(O)c3c([nH]c2=O)CCCC3)cc1	2.4	-0.8	2.0	-0.1	.	.
COc1ccc(NC2CC(=O)N(c3ccc(Cl)c(C(F)(F)F)c3)C2=O)cc1 (configuration not stated)	2.9	6.0*	14.7	0.0	-0.4	-8.4
C/C(=N/OC(=O)c1cc([N+](=O)[O-])cc([N+](=O)[O-])c1)c1ccc2ccccc2c1O	9.3	-0.2	4.5	-0.1	.	.
COC(=O)COc1cc(C)cc2oc(=O)c(CC(=O)OC)c(C)c12	10.2	6.1*	1.4	0.0	0.3	11.3
Cc1nc2c(C(=O)O)cnn2c(C)c1Cc1ccc(Cl)cc1	6.2	5.8*	7.2	0.0	0.7	7.8
O=c1[nH]c2ncc(-c3ccc4c(c3)OCO4)nc2n1Cc1ccncc1	-4.8	-0.6	-10.6	-0.6	.	.
CCOc1ccc(CN2CCNC(=O)C2CC(=O)N(C)C2CCOCC2)cc1 (configuration not stated)	7.9	-0.4	8.0	-0.1	.	.
C=CCSc1nc2nc(N)[nH]c(=O)c2[nH]1	17.3	-0.4	-5.7	0.0	.	.
Cc1ccsc1CN1CCN2C(=O)[C@H](C)N(C)C(=O)[C@H]2C1	12.5	1.1	4.5	0.9	.	.
O=C(NNc1ccc(C(F)(F)F)cc1[N+](=O)[O-])c1ccccc1	16.3	-0.9	9.4	0.3	.	.
O=C(c1cc(Cc2cccc3ccccc23)no1)N1CCSCC1	1.5	2.2	-1.1	0.1	.	.
CC(=O)c1cccc(N(CN2C(=O)c3ccccc3C2=O)C(=O)c2ccccc2)c1	6.4	-0.5	7.3	0.0	.	.
COc1ccc(S(=O)(=O)N2CCN(CCCc3ccccc3)CC2)cc1	47.4	-1.0	1.9	0.0	.	.
COc1ccc(C(=O)Nc2ccc3c(c2)C(=O)N(C2CCCCC2)C3=O)cc1	-0.4	5.5*	-0.7	-0.1	0.4	27.9
Cc1cccc(-n2ccnc2SCC(=O)Nc2ccc(F)cc2F)c1C	-4.1	9.3*	-5.4	-0.3	0.5	-4.2
CCc1ccccc1N(C)C(=O)c1cc2cc(OC)ccc2oc1=O	12.4	5.9*	-18.7	0.0	0.4	0.8
COc1cc([N+](=O)[O-])cc2c1NC(c1cccnc1)C1CC=CC21 (configuration not stated)	6.7	5.2*	0.3	-0.4	-0.4	-7.2
CCCCNc1c(N2CCCC(C(=O)OCC)C2)c(=O)c1=O (configuration not stated)	1.1	5.1*	-1.4	0.1	3.1	5.8
CC(C)(C)C1=NN(CC(=O)N2CCNC(=O)C2)C(=O)c2cc3sccc3n2C1	13.9	0.5	8.6	0.0	.	.
c1cncc(CNc2ccnc(Nc3ccc(N4CCOCC4)cc3)n2)c1	9.8	-0.8	-9.4	-0.2	.	.
SMILES	MITF inh	GPR151 ag	TEAD-YAP block	FBW7 activator	GPR151 conf act	GPR119 ag
COc1cc([N+](=O)[O-])cc(/C=N/NC(=O)c2cc(-c3ccccc3)n[nH]2)c1O	21.7	-0.3	1.8	0.2	.	.
COc1ccccc1C(=O)Nc1nnc(S(=O)(=O)N2CCOCC2)s1	-1.9	7.9*	-6.8	-0.2	1.4	3.6
CN(CCOc1ccccc1)Cc1nc(-c2ccccc2)no1	11.1	9.5*	-4.6	0.3	0.0	-8.1
O=C(NCc1ccccc1)c1cnc(-c2ccccc2)s1	7.3	6.6*	-38.4	-0.2	-0.3	-14.0
CCOc1ccc(S(=O)(=O)N2CCN(C)CC2)cc1-c1nc2c(C(C)(C)C)nn(C)c2c(=O)[nH]1	-6.1	5.1*	3.7	-0.1	0.2	9.3
O=C1NC(=O)C(=Cc2ccc(OC(=O)c3ccccc3Cl)cc2)C(=O)N1	-9.6	5.5*	-2.8	-0.9	0.3	3.0
CNCCOc1cccc(OC(C)C)c1	34.2	4.9*	-8.9	0.0	0.1	-1.0
CC(=O)/C(N=Nc1ccc(S(=O)(=O)N2CCOCC2)cc1)=C(\C)O	6.1	-1.4	-8.1	0.0	.	.
CCC(C)c1ccccc1NS(=O)(=O)Cc1ccccc1 (configuration not stated)	-2.2	5.8*	5.0	0.0	0.1	-8.2
CCCCOC(=O)c1ccc(OC(=O)c2sc3ncn(Cc4ccccc4F)c(=O)c3c2C)cc1	11.5	2.5	6.2	0.1	.	.
Cc1cc(NC(=O)c2ccco2)n(-c2nc3ccccc3[nH]2)n1	6.9	0.4	27.8	0.1	.	.
O=C(NCc1cccs1)Nc1ccccc1Cl	24.7	6.2*	-23.7	0.1	0.1	0.6
CCOCCCNC1CCN(c2ccc(NC(=O)c3cccc(Cl)c3)cc2)CC1	12.4	16.9*	26.6	0.0	0.2	20.8
Cc1cc(OC(C)C(=O)N(Cc2ccco2)C2CCS(=O)(=O)C2)ccc1Cl (configuration not stated)	6.7	-0.6	7.5	0.0	.	.
CSc1ncccc1C(=O)NCC1CCC2(CCN(C(C)C)CC2)O1 (configuration not stated)	-0.6	0.0	-7.7	-0.1	.	.
CCc1ccc(S(=O)(=O)Nc2ccc3c(c2)c2c(n3S(=O)(=O)c3ccc(CC)cc3)CC(C)(C)CC2=O)cc1	-1.3	-1.6	2.5	-0.1	.	.
CCOC(=O)CSc1nc(NCCOC)c2ccccc2n1	4.1	-1.8	5.3	-0.2	.	.
N#CC1=C(N)Oc2c(ccc3cccnc23)C1c1ccccc1Cl (configuration not stated)	2.7	-2.1	17.2	-1.0	.	.
O=C(CCCCCn1c(=S)[nH]c2cc3c(cc2c1=O)OCO3)NCc1cccnc1	-0.2	5.9*	-4.7	-0.1	1.7	5.5
CC(Sc1nnc(NC(=O)c2ccccc2)s1)c1nc2ccccc2c(=O)[nH]1 (configuration not stated)	7.4	5.7*	-1.3	-0.1	0.0	4.7
Cc1ccc(Nc2c(-c3ccc(N4CCOCC4)cc3)nc3c[n+](CC(N)=O)ccn23)cc1	15.5	5.1*	-10.5	0.0	0.2	0.8
CCNc1cc(N2CCN(C)CC2)c2noc3c2c1C(=O)c1ccccc1-3	16.1	-1.3	4.9	-0.4	.	.
O=C(CSc1cccc[n+]1[O-])N1CCC(Cc2ccccc2)CC1	-11.0	1.3	-0.8	0.0	.	.
Cn1c(NCc2ccc(C(=O)O)cc2)nc(-c2ccncc2)c(-c2ccc3ccccc3c2)c1=O	-9.0	-0.6	1.0	0.1	.	.
CCn1c(SCc2nc(-c3cccs3)no2)nnc1-c1ccco1	-139.1	6.9*	-2.7	0.0	-0.1	6.9
CC(O)c1nc2ccccc2[nH]1 (configuration not stated)	-5.6	-0.6	3.9	-0.2	.	.
COc1cc2c(cc1NC(=O)c1ccoc1C)oc1ccccc12	-5.6	5.2*	-65.1	0.0	-0.3	3.3

Bioassay records as filed in PubChem BioAssay.
